Measured values reported in the supplement of paper PMC3334620.
Whole data set: some 33,000 sequences, median “E-score (-0.5 to 0.5)” near -0.021, cut for the highest 2% near 0.32. Many of the other results were omitted from the sample, so the highest values are more common in it than they were.

Each sequence was assayed against T1, Zap1 (UniProt P47043) (assay: PBM E-score (8-mer binding enrichment) (E-score (-0.5 to 0.5)); higher = stronger / more preferred TF binding). Details: protein concentration: 200 nM; construct: GST-full length.
T1 sequence: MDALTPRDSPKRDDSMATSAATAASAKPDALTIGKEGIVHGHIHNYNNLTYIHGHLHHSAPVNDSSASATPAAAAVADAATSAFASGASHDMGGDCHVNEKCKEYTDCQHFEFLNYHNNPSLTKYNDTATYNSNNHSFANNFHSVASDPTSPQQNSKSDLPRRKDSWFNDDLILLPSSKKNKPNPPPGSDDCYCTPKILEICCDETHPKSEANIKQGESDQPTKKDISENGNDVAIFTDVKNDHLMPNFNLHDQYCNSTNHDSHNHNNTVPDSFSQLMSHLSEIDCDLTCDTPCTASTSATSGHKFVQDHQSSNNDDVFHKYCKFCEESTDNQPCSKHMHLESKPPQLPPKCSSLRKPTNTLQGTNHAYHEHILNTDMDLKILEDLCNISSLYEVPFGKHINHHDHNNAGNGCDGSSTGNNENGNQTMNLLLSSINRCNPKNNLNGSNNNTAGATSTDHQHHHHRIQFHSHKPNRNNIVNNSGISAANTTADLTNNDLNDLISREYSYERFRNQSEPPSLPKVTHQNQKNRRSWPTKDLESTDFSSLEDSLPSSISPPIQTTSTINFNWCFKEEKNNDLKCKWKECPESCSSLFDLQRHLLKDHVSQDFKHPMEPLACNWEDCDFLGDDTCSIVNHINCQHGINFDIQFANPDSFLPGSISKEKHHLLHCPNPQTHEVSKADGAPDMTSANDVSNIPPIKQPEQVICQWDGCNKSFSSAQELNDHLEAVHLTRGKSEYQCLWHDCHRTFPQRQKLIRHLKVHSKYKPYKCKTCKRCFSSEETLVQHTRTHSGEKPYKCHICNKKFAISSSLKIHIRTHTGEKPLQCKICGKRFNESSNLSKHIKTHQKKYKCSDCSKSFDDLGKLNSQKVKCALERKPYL
Outline: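 Detection of bound protein used fluorescent anti-GST, with scans normalised by masliner. The proteins were GST-tagged yeast transcription factors applied at about 100-200 nM to universal all-10-mer Agilent arrays made double-stranded by primer extension. Each ungapped eight-base word, pooled with its reverse complement, was scored with an E-score from the Universal PBM Analysis Suite.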

Row | Sequence | PBM E-score
1 | CGCGGTGA | 0.144
2 | CGTTAAGA | -0.0174
3 | GTTGGCCA | -0.015
4 | GAAGCAAC | 0.106
5 | ACCTTATA | 0.339
6 | AGTGCGAA | -0.172
7 | CCTTATAC | 0.0827
8 | CGAAGTCG | 0.0486
9 | TATAACCA | 0.45
10 | AGCTCGAG | -0.0098
11 | GTCCCCCA | -0.185
12 | GAGGTAAC | 0.365
13 | AGGGTTCG | 0.0919
14 | TAAAGGGA | 0.145
15 | ACCTTTAA | 0.383
16 | AACGGTTG | 0.123
17 | CGGGGTAC | 0.316
18 | AGGTAGTA | 0.337
19 | AATGTTAA | -0.132
20 | ACCTCTCA | 0.344
21 | CATACCCA | 0.221
22 | ATCCCTAC | -0.023
23 | AATGGTTA | 0.413
24 | CAAGGTAA | 0.191
25 | AGTAACCG | 0.355

Row | Sequence | PBM E-score
26 | ACGATGGA | 0.00241
27 | GCCCTGAA | 0.0835
28 | TATGGGGA | 0.145
29 | GAGGTCAA | 0.21
30 | GATAACGA | 0.00419
31 | GACCTCGA | 0.277
32 | AAATACCA | 0.129
33 | TTAATGAA | 0.187
34 | CAGTGCAA | -0.0222
35 | AACCGGGA | 0.133
36 | CACCCTTA | 0.269
37 | ATTGGCGG | -0.0834
38 | GAAGCATC | -0.258
39 | CCCTAGGA | 0.0656
40 | GGAACAAA | 0.111
41 | CATGACCA | 0.284
42 | ACAGATCT | -0.0411
43 | TGTCATAA | 0.184
44 | CGGTTAAG | 0.289
45 | GAGATCCA | -0.0613
46 | GCGGTACA | 0.13
47 | GAGGTTAC | 0.473
48 | AACCCTAA | 0.452
49 | CTCAACCC | 0.201
50 | CACCCGCA | -0.0495

Row | Sequence | PBM E-score
51 | GCCACACA | -0.0586
52 | CGCCGCGC | -0.0986
53 | ATTGGCAG | -0.219
54 | ATAACCGA | 0.349
55 | GTCCCTTA | 0.0953
56 | AGGTAACA | 0.344
57 | AAATAACA | 0.0357
58 | GAGACAAA | -0.173
59 | GAAACCAC | 0.116
60 | CGTTATAC | -0.00572
61 | CGTCACGA | -0.0348
62 | AAACCACA | 0.184
63 | CCGTCCCA | -0.0821
64 | AAAGGTGG | 0.158
65 | CGAAGCAA | -0.00093
66 | AGGAACAA | 0.00761
67 | AGGTTATA | 0.469
68 | CTAGTCTA | -0.0327
69 | ACTACCTA | 0.161
70 | AACCCAAT | 0.187
71 | GGTTGTAC | 0.336
72 | TATCTAGA | 0.151
73 | GGGTAAAA | 0.306
74 | CAGCTGGA | -0.131
75 | CATGCGAC | 0.014

Row | Sequence | PBM E-score
76 | CTCCTAAA | -0.147
77 | AAGACCGC | 0.0669
78 | CCCTTTTA | 0.0826
79 | GCTTAACA | -0.0361
80 | AACGTTGC | -0.161
81 | CGGGGTTA | 0.474
82 | ATTGGTTG | 0.186
83 | AATGTCTA | 0.00891
84 | AACCTCTA | 0.351
85 | CGTTATTA | 0.114
86 | GAGGTACA | 0.155
87 | AGTGGAAG | -0.204
88 | AGTTTGCA | -0.0409
89 | CCTCTCGC | -0.108
90 | ATTAATAC | 0.344
91 | AGGCCTTG | -0.0709
92 | CAGGTACC | 0.415
93 | GAGAGCTA | -0.305
94 | CGGGTACA | 0.122
95 | TGGTAACA | 0.0812
96 | CACAGTTC | -0.0558
97 | ATATAACA | 0.176
98 | GCGGGTCC | -0.0967
99 | ATTAATAG | 0.195
100 | CTTATTTA | 0.0152

Row | Sequence | PBM E-score
101 | CTGACCCC | 0.12
102 | AACCCCTT | 0.38
103 | ATACCAAA | 0.153
104 | ATGACCTG | 0.303
105 | AGCGTAAC | 0.199
106 | CGTACCAC | 0.0803
107 | CGTTAAAA | 0.0117
108 | AAAGGTCC | 0.245
109 | AAGGTCGT | 0.334
110 | CAACCTAA | 0.203
111 | CTACCGCA | 0.00616
112 | AATAACGG | 0.169
113 | GTGGGTGA | 0.0723
114 | AGGTTGTC | 0.242
115 | ACAAGGGC | -0.137
116 | CAAGCTCA | -0.197
117 | GGGTAAAC | 0.194
118 | CGACGCTC | 0.0879
119 | AGGGTCAC | 0.417
120 | AATCAGTA | -0.0224
121 | CCCTAAGC | -0.159
122 | CCTGGTTA | 0.306
123 | CCCCCTAA | -0.277
124 | AAGTTCAC | -0.108
125 | ACGTAGGA | -0.12

Row | Sequence | PBM E-score
126 | ACAACCCG | 0.398
127 | CAAGGGTC | 0.355
128 | AAAAACTA | 0.175
129 | AAGCTTTC | 0.0356
130 | GAGTACCC | 0.342
131 | CAGGGGAG | -0.0274
132 | GGTTTACA | 0.17
133 | GTCCTTGA | 0.113
134 | CAACCCGG | 0.213
135 | AATTAATA | 0.332
136 | TCGGTTAA | 0.274
137 | AACACCTA | 0.0163
138 | GCCCTTGA | 0.00462
139 | ATGGGTTC | 0.116
140 | AACCCCGG | 0.337
141 | GGTTAGGA | 0.296
142 | TACCTTAA | 0.296
143 | GCGCCTAA | 0.0328
144 | AACCCCTC | 0.353
145 | ATTGACTC | 0.049
146 | GACCCTAA | 0.433
147 | ACCCTCCA | 0.341
148 | AAGTTATG | 0.181
149 | CGACAGCG | -0.154
150 | CCTAGAGA | -0.0434

Row | Sequence | PBM E-score
151 | CAACCCTA | 0.442
152 | GAGTAAGC | -0.221
153 | AGCACTAC | -0.0779
154 | TAACCGCA | 0.426
155 | CGAATGAG | -0.106
156 | ACCCTGGC | 0.183
157 | ACCTTGGC | 0.106
158 | CCAGGTAC | 0.17
159 | AGCCCTTG | -0.0802
160 | CCCCTTGA | 0.119
161 | CTAGTAGC | -0.168
162 | GAGAACTC | -0.146
163 | GAGGGTCA | 0.397
164 | ACGTTACA | -0.0394
165 | CACCACCC | 0.186
166 | ACTAGCTG | -0.214
167 | CTCTCACC | 0.0392
168 | AACCCGCA | 0.314
169 | ACGGTTAT | 0.414
170 | TAAGGTCA | 0.341
171 | CGCTGCGC | -0.373
172 | TACCCCAA | 0.363
173 | AGAAGTAC | -0.115
